Screening results as filed in PubChem.
Pf growth 96h = P. falciparum growth inhibition at 96 hours; Potency, µM (highest dose often 28.7 µM), inactives show top-dose activity change, negative = inhibition, most hits filed as inhibitors; AID 504834; actives 6.9% (n = 320,000); P. falciparum luciferase reporter growth, 96 h; further: potency means the concentration at half of the fitted maximal effect; on the % scale 0 is the no-effect control and ±100 the full control effect
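Infected RBCs, 2% Hct / 0.05% parasitemia final; luciferase-reporter P. falciparum; cpd 96 h, 37 C, 5% CO2; luciferase detection reagent; luminescence.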
Pf growth 48h = inhibits P. falciparum growth in the first generation, 48 h | P. falciparum luciferase growth in erythrocytes, 48 h | Potency, µM (series often up to 28.7 µM), without a hit: at the highest dose activity change, negative = inhibition, most hits filed as inhibitors | actives 5.9% (n = 310,000) | AID 504832; further: potency means the concentration at half of the fitted maximal effect; on the % scale 0 is the no-effect control and ±100 the full control effect
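Compounds are pin-transferred into medium, infected erythrocytes (2% hematocrit, 0.1% parasitemia final) are added, and plates sit one parasite generation at 37 C in 5% CO2. Detection reagent is then added and luminescence measured.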
AMA1 RON2 block = disrupts binding of P. falciparum AMA1 to RON2; AlphaScreen AMA1-biotinylated RON2 peptide binding; Potency, µM (titrated, usually from 58.2 µM), without a hit: at the top dose activity change, negative = inhibition, actives largely listed as inhibitors; actives 0.2% (n = 360,000);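 further: potency means the concentration at half of the fitted maximal effect; 0% = vehicle wells and -100% = peptide control; nearly all actives have a fitted effect of over 45% in size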
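AMA1 (3D7) with his tag at 25 nM final met compounds first, then biotinylated RON2 peptide at 25 nM; detection used donor plus acceptor beads, 10 µg/mL apiece, read by AlphaScreen after 30 min at room temperature.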
Cycloheximide cs = counter-screen hit for Shiga toxin inhibitors, cycloheximide; cell reporter, cycloheximide protein synthesis inhibition counterscreen; max response, %; actives 12% (n = 300,000); AID 2314; in the data active means max response mostly above about 13%, no sharp cut-off; inactive means mostly below about 14%; further: read at 38.3 µM for the half of the compounds with a filed dose; 0% is about no effect
SARS PLpro yeast = blocks SARS-CoV papain-like protease in a yeast assay; S. cerevisiae expressing SARS-CoV PLpro, growth rescue; Potency, µM (doses to about 32.9 µM), for inactives: at the top dose activity, positive = growth rescue, usual class: activators; actives 0.19% (n = 330,000); AID 485353; calls by dose curve; further: potency means the concentration at half of the fitted maximal effect; 0% is about no effect; nearly all actives have a fitted effect of over 55% in size
Shiga inhibitor = Shiga toxin inhibition; Vero cells, Shiga toxin protein synthesis inhibition reporter; inhibition, % at 38.7 µM; actives 9.2% (n = 290,000); AID 2315; in the data active means inhibition mostly above about 28%, no sharp cut-off; inactive means mostly below about 43%; further: 0% is about no effect
* hit, by the source's call; i = inactive; ? = inconclusive; / = no result given; [ ] = remark or other dose. This is a sample that favours compounds with a hit; in the whole collection about 19% have one here. Unless noted, the call rests on the fitted dose curve; in most records, active means well fitted curve in the direction sought with a large enough effect; inconclusive means small, poorly fitted or top-dose-only effect, or another doubt; inactive means no such curve, though single readings can be large; an effect the other way counts as inactive or inconclusive.

SMILES | Pf growth 96h | Pf growth 48h | AMA1 RON2 block | Cycloheximide cs | SARS PLpro yeast | Shiga inhibitor
CCN(CC)c1ccc(N2C(=O)/C(=C\c3cccs3)SC2=S)cc1 | / | 10% | -8% | -4 | 3% | -11
CC1CCCCN1C(=O)N[C@@H](Cc1ccccc1)C(=O)O (some centres undefined) | 15% | 8% | 18% | 6 | 4% | 9
Cc1nc2ccc(-c3ccccc3)cc2o1 | -24% | -1% | 12% | 53* | -22% | 63
COc1ccc(C(C)=O)cc1CSc1nc2ccccc2o1 | -14% | -26% | 9% | -1 | -15% | -8
Cc1noc(C)c1S(=O)(=O)NC(=O)C1(C)CCN1C(=O)Cc1ccc(Cl)cc1Cl (centres undefined) | / | / | 4% | / | / | /
CC(=O)Nc1ccc(OCC=C(Cl)Cl)cc1 | 2% | -24% | 18% | 11* | -9% | 25*
CC(C)(C)c1ccc(-c2noc(CNC(=O)c3ccco3)n2)cc1 | 2% | ? | -9% | 32* | -7% | 37
C=CCn1c(C)cc(C(=O)COC(=O)c2cncc(Br)c2)c1C | 98% | 250% | -17% | / | -1% | /
C[C@@H]1CN([C@H](C)CO)C(=O)CCCn2nncc2CO[C@H]1CN(C)S(=O)(=O)c1ccccc1F | / | / | 6% | / | / | /
CS(=O)(=O)NCCSc1cc(C(F)(F)F)nc2ccccc12 | 1% | -4% | 13% | -1 | -1% | -9
CCOc1ccc(CCNC(=O)c2cn(C)c3ccc(S(=O)(=O)N4CCOCC4)cc3c2=O)cc1OCC | ? | 12µM* | 6% | 1 | -2% | 15
CC(=O)Nc1ccc(/C=C2\Sc3ccccc3C2=O)cc1 | 20% | 12% | 18% | 5 | 0% | 25
COc1ccc(C)cc1Nc1n[n+](-c2ccccc2)c(-c2ccc(N(C)C)cc2)s1 | 2.1µM* | 2.6µM* | -1% | 2 | -7% | 12
Cc1ccc(C(=O)OCCc2sc[n+](Cc3ccccc3)c2C)cc1 | 1µM* | 1.5µM* | 1% | -2 | 8% | -6
Cc1ccc(C(=O)O)cc1NC(=O)CCc1c(C)noc1C | / | / | 4% | / | / | /
CC(=O)N1CCN(c2ccccc2NC(=O)c2cccs2)CC1 | ? | -1% | 23% | 4 | 0% | -9
Cc1cc(NS(=O)(=O)c2ccc(NC(=O)c3oc4ccccc4c3C)cc2)no1 | / | 16% | 30µM* | 11 | ? | -31
C(=N\N1CCN(Cc2ccccc2)CC1)/c1cccs1 | 39% | 38% | -16% | 41* | 0% | 45*
COc1ccc(CNS(=O)(=O)c2c(C(=O)N3CCCCCC3)c(C)n(C)c2C)cc1 | 3.3µM* | -15% | -3% | -3 | 4% | -3
NC(=O)C1=C[C@H](c2ccccc2)C[C@H](OCc2ccc(CO)cc2)O1 | 54% | 21% | 5% | 36* | 0% | 27*
CC(C)CN(C(=O)CCCOc1ccc(Cl)cc1Cl)c1c(N)n(Cc2ccccc2)c(=O)[nH]c1=O | ? | 12µM* | 6% | / | -2% | /
COc1cccc(/C=N/N2CCN(Cc3ccccc3)CC2)c1O | 7.4µM* | 10% | ? | 24* | 12% | 28
O=C(N[C@H]1CC[C@H](CCNC(=O)C2CC2)O[C@@H]1CO)c1ccccn1 | / | / | 16% | / | / | /
CC(O)[C@@H]1NC(=O)[C@H](CCCN)NC(=O)[C@@H](Cc2c[nH]c3ccccc23)NC(=O)[C@H](Cc2ccc(O)cc2)NC(=O)[C@@H](NC(=O)[C@H](N)Cc2ccccc2)CSSC(C)(C)C(C(=O)N[C@H](C(N)=O)[C@@H](C)O)NC1=O (some centres undefined) | / | / | / | -10 | / | -4
Cc1ccccc1C(=O)N1CCC2CC1c1cc(Cl)ccc12 (centres undefined) | / | / | -11% | / | / | /
SMILES | Pf growth 96h | Pf growth 48h | AMA1 RON2 block | Cycloheximide cs | SARS PLpro yeast | Shiga inhibitor
CCNC(=O)CCCOc1ccc(Cl)cc1Cl | ? | 56% | 13% | 29* | -1% | 54*
Cc1cccc(C(=O)N2N=C(c3ccc(NS(C)(=O)=O)cc3)CC2c2cccs2)c1 (centres undefined) | ? | 8.3µM* | -2% | -3 | 0% | -5
CC1(C(=O)Nc2ccc3ccccc3c2)CC1(Br)Br (centres undefined) | 28% | 8% | 0% | 29* | -3% | 65*
COc1ccc(/C=C(/C(=O)c2cccs2)N2C=CC=CC2=C(C#N)C#N)cc1 | 57% | 68% | -11% | 41* | -23% | 47*
COCCCn1c(=NC(=O)c2ccccc2)c(C#N)cc2c(=O)n3cccc(C)c3nc21 | ? | 2.9µM* | 5% | -2 | -1% | -7
C[C@@H](O)CNC(C)(C)CC(=O)N[C@@H]1CCc2ccccc2N(Cc2ccc(-c3ccccc3-c3nn[nH]n3)cc2)C1=O | / | / | / | 4 | / | 12
CC(C)OCCCN1CN(S(=O)(=O)c2ccc(Cl)cc2)c2nc3ccccc3nc21 | ? | ? | 7% | 18* | 0% | 11
COC(=O)C1=NN(c2ccccc2)C2(S1)SC(C(C)=O)=C(C)N2c1ccccc1 (centres undefined) | 0% | ? | ? | -3 | 0% | -12
O=C(COC(=O)COc1ccc(Br)cc1)NCc1ccccc1 | 30% | -4% | -8% | / | 0%[6.58 µM] | /
O=C(COc1ccccc1)NC1CCCCC1 | 15% | 7% | 4% | 11 | 15% | -7
CC(=O)Nc1ccc(NC(=O)CSc2nnc(-c3ccc4c(c3)OCO4)o2)cc1 | / | / | 7% | / | -7% | /
COc1ccc(CN2C(=O)C(CC(C)C)Nc3ncnc(N4CCOCC4)c32)cc1 (centres undefined) | ? | ? | 0% | / | 0% | /
Cc1ccccc1CC1(CO)CCCN(C(=O)CCC(=O)c2ccccc2)C1 (centres undefined) | 1% | 11% | -2% | 1 | 5% | 19
Cc1cccc(C)c1Nc1nnc(SCC(=O)Nc2cc(S(=O)(=O)N3CCCCC3)ccc2Cl)s1 | ? | 13µM* | 0% | -2 | -3% | -2
COc1ccc(CCNC[C@@H](O)c2ccc(O)cc2)cc1OC | -36% | -9% | / | / | / | /
CCc1ccc(CN(C)C(=O)c2cc(COc3cccc4cnccc34)on2)cc1 | 31% | ? | -6% | -1 | -11% | 1
Cc1sc2ncnc(SCC(=O)NNC(=O)COc3cccc4ccccc34)c2c1C | ? | 4% | 49% | -2 | -1% | 25
COC(=O)[C@@H](C)NC(=O)c1ccc2oc(CCc3ccccc3)nc2c1 | -22% | 41% | 0% | 51* | -1% | 31*
COc1ccc(C(=O)CC(CC(=O)c2ccc(OC)cc2)C(=O)O)cc1 | 91% | ? | 22% | / | -5% | /
O=C(CN1CC(c2ccccc2)CC1=O)OCc1ccccc1F (centres undefined) | / | 25% | 9% | 44* | 12% | 97*
O=C(Nc1ccc2snnc2c1)N1CCSCC1 | -5% | 11% | 10% | 9 | 2% | 20
CCC1CCCCN1Cc1nc2c(c(=O)n(C)c(=O)n2C)n1Cc1ccccc1 (centres undefined) | 7.4µM* | ? | -2% | -5 | -7% | 16
Cc1ccc(OCCCSc2ncccn2)cc1C | 101% | 189% | 32% | 44* | 30% | 74*
